Screens (PubChem BioAssay)
PfHsp40 yeast: compounds rescuing yeast from Plasmodium falciparum HSP40 toxicity. S. cerevisiae expressing PfHsp40, growth rescue, ATP luminescence. growth rescue, % at 12.5 µM. 340,000 tested, 0.68% active. AID 504582; in the data active = growth rescue above about 28%, passing the limit was not always enough;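 also: yeast W303a lacking pdr1 and pdr3 grown in galactose medium; growth measured after three days at 30 °C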
ugtP null kill: growth inhibition of S. aureus ugtP deletion strain | 330,000 tested, 0.54% active | S. aureus RN4220 ugtP deletion, OD600 growth, 16 h | AID 1259309 | growth inhibition, % (concentration not given with the values); in the data active = growth inhibition above about 68%
RN4220 kill: kills Staphylococcus aureus RN4220 | S. aureus RN4220 growth, OD600, 16 h | inhibition, % (concentration not given with the values) | 330,000 tested, 0.33% active | AID 1259311; in the data active = inhibition above about 85%
CCHF vOTU inh: CCHFV vOTU protease inhibition; AID 651958; inhibition, % at 11.5 µM; 370,000 tested, 0.55% active; Pep-AMC fluorescence; in the data active = inhibition above about 30%
BH1578 lux ind: induces V. cholerae light production without autoinducers; V. cholerae BH1578 lux reporter, luminescence, 6 h; activation, % at 18.7 µM; 350,000 tested, 0.16% active; AID 588436; in the data active = activation mostly above about 9.7%, no sharp cut-off
Mtb hypoxia inh: Mtb hypoxia fluorescent reporter inhibition. M. tuberculosis hypoxia-regulated fluorescent reporter, fluorescence. fluorescence inhibition, % (no concentration beside the values). 300,000 tested, 0.1% active. AID 1159583; in the data active = fluorescence inhibition mostly above about 23%, no sharp cut-off; inactive = mostly below about 17%
Numbers stand for hits; – = inactive; · = no result given; ! = not confirmed by another sample. Most compounds without a hit are left out; they make up all but 1.7% or so of the library.

SMILES	PfHsp40 yeast	ugtP null kill	RN4220 kill	CCHF vOTU inh	BH1578 lux ind	Mtb hypoxia inh
C#CCOCCOCCOCCNc1nc(N2CCN(C(=O)C(CCCCN)n3cc(C(N)CO)nn3)CC2)nc(N2CCN(C(=O)C(Cc3ccc(O)cc3)n3cc(C(N)CC(C)C)nn3)CC2)n1 (stereo not given)	·	–	–	·	·	–
O=C(COc1ccc(C=NNC(=O)c2ccc(O)cc2)cc1)Nc1ccc([N+](=O)[O-])cc1	·	–	–	·	·	–
Cc1ccc(-c2nc3ccc(C)cn3c2Cc2ccccc2C(F)(F)F)cc1	·	·	·	–	·	·
CNc1oc(-c2ccccc2F)nc1S(=O)(=O)c1ccc(C)cc1	–	–	–	–	–	–
COc1cc(NC(=O)C2CCCN(S(=O)(=O)c3cccc4cccnc34)C2)cc(OC)c1OC (stereo not given)	·	–	–	·	·	–
COc1ccccc1-c1nnn(CC#N)n1	–	–	–	–	20.0	–
CCOc1ccc(C=NN(C)c2ccccc2)cc1OC	·	–	–	·	·	–
Cc1ncoc1C(=O)N1CCCC(C(=O)c2ccc(-c3ccccc3)c(F)c2)C1 (stereo not given)	183	–	–	–	–	–
CC(C)(C)C(=O)ON=C(N)c1c(Cl)cccc1Cl	·	–	–	·	·	–
CCC(=O)Nc1nnc(SCC(=O)Nc2ccc3c(c2)OCCO3)s1	–	–	–	–	–	–
CC1(C)CCC[C@]2(C)[C@H]3Cc4cc(O)ccc4O[C@]3(C)CC[C@@H]12	93	·	·	–	–	·
S=c1[nH]ncn1/N=C/c1cccc(Oc2ccccc2)c1	106	·	·	–	–	·
CCCCCCCC[n+]1cccc2c3ccccc3ccc21	–	100.5	99.6	–	–	–
C=CCC(CC(=O)NC(CO)Cc1ccccc1)C(=O)NC(COC(=O)C(CC=C)Cc1ccc(F)cc1)Cc1c[nH]c2ccccc12 (stereo not given)	·	–	–	·	·	36!
Cc1[nH][nH]c(=O)c1C(c1ccc(-c2ccc(Cl)c(Cl)c2)o1)c1c(C)[nH][nH]c1=O	–	–	–	43	–	–
COc1cccc(C=NNc2nc(N3CCCC3)nc(N3CCCC3)n2)c1O	·	–	–	·	·	–
COc1cc(Br)cc(C=NN(CCO)C2=NS(=O)(=O)c3ccccc32)c1OC	·	–	–	·	·	–
CCCn1nc(NC(=O)c2cccs2)c2cc3cc(OC)ccc3nc21	68	–	–	–	–	–
COc1ccccc1OCCNC(=O)c1ccc(Br)cc1	168	–	–	–	–	–
COC(=O)C1CCCN1C(=O)C(NC(=O)OC(C)(C)C)C(C)C (stereo not given)	·	–	–	·	·	–
O=C(CN1CCN(c2ncc(C(F)(F)F)cc2Cl)CC1)NCCNc1ncc(C(F)(F)F)cc1Cl	293.6	–	–	–	–	–
Nc1cc2c(cc1Br)-c1ccccc1C2=NO	47.2	·	·	–	–	·
Cc1cc(C)c2c(c1)cc(C)c1nnc(SCC(=O)N3CCCc4ccccc43)n12	–	96	–	–	–	–
COc1ccc(C(=O)NCC(=O)NN=C(C)c2ccco2)cc1OC	·	–	–	·	·	–
O=c1c(Cl)nc2cc(Cl)ccc2n1CCNc1ncc(C(F)(F)F)cc1Cl	–	96	–	·	–	·
SMILES	PfHsp40 yeast	ugtP null kill	RN4220 kill	CCHF vOTU inh	BH1578 lux ind	Mtb hypoxia inh
NC(=O)COC(=O)c1oc2ccccc2c1CSc1ccc(Cl)cc1	–	96.2	–	–	–	–
CCOc1cccc(CNCCO)c1OCc1ccc(Cl)cc1Cl	–	–	–	–	–	–
O=[N+]([O-])c1ncccc1OCc1ccc(-c2ccccc2)cc1	–	89.1	–	–	–	–
CN1C2CCC1CC(OC(=O)C1C=Nc3ccccc31)C2 (stereo not given)	·	–	–	·	·	–
Cc1ccc(OCCC(=O)OCC(=O)Nc2cc(S(=O)(=O)N(C)C)ccc2C)cc1	32	–	–	–	–	–
O=C(NC(=S)NCc1ccccc1)c1cccc(Cl)c1	29	–	–	–	–	–
OCCC1CC(O)C(O)[C@]2(Cc3ccccc3CO2)O1 (stereo not given in full)	·	–	–	·	·	–
CSc1sccc1C=NO	·	–	–	·	·	–
Cc1ccc(/C(O)=C/C(=O)C(=O)NNC(=O)C(O)(c2ccccc2)c2ccccc2)cc1	–	–	–	–	–	–
Cc1cc(C)cc(OCC(=O)N2N=C(c3cccnc3)CC2(O)C(F)(F)F)c1 (stereo not given)	–	–	–	–	–	–
Cc1ccc(S(=O)(=O)NN=Cc2ccccc2OCc2ccccc2)cc1	·	–	–	·	·	–
Cc1ccc(NC2(c3nnnn3-c3c(C)cccc3C)CCCCC2)cc1	65.8	–	–	–	–	–
CC(C)(C)c1csc(NN=Cc2ccc(O)cc2)n1	·	–	–	·	·	34
O=C(O)c1cc(-c2ccc(C=NNc3ccc([N+](=O)[O-])cn3)o2)ccc1Cl	·	–	–	·	·	–
CC(Cc1nnn(-c2cc(C)on2)n1)=NO	·	–	–	·	·	–
CN(C)C=Nc1c(C#N)cnn1C	·	–	–	·	·	–
O=C(Nc1nnc(-c2ccccc2)o1)c1cccc(N2C(=O)CCC2=O)c1	–	·	·	–	–	·
O=C1C=C(N2CCOCC2)c2cccc3cccc1c23	·	·	·	–	–	·
COc1ccc(C(C)(C)C)cc1NC(=O)COC(=O)c1ccc([N+](=O)[O-])o1	532	–	–	–	–	–
COc1ccc(/C=C/C(=O)OCC(=O)NC2CCCC(C)C2C)c(OC)c1 (stereo not given)	–	85	–	–	–	–
Cc1ccc(C(=O)CC(=O)c2ccccc2C)c(O)c1	–	87.1	–	–	–	–
COc1ccc(C)cc1NC(=O)COC(=O)c1ccc([N+](=O)[O-])o1	77	–	–	–	–	–
O=C(O)c1ccc(N/N=C/c2c(F)cccc2Cl)cc1	106.1	·	·	–	–	·
Cc1ccc(S(=O)(=O)/N=C2\C=C(Nc3ccc(O)cc3)C(=O)c3ccccc32)cc1	–	–	–	·	–	–
c1ccc(CN2CCC(N3CCC(N4CCCCCC4)CC3)CC2)cc1	–	–	–	·	–	–
Cc1ccc(SCC(=O)N(Cc2nc(-c3ccccc3)no2)C(C)C)cc1	–	–	–	–	25.0	·
Cc1ccc(S(=O)(=O)N2CCOCC2)cc1NC(=O)CSc1nc2ccccc2c(=O)n1Cc1ccccc1	–	–	–	–	–	–
CSc1ccccc1N=CC1=C(O)CC(C)(C)CC1=O	–	–	–	–	17.9	–
